Bioassay records from PubChem.
Only some compounds are listed: those with a hit (about 2.5% of all), similar ones and a draw of the others.
POLK inh – DNA polymerase kappa (human) inhibition | Q9UBT6 | actives 0.53% (n = 400,000) | purified Pol kappa, fluorescent DNA synthesis assay, 10 min | Potency, µM (top dose mostly 107 µM), without a hit: top-dose activity, negative = inhibition, hits mostly inhibitors | AID 588579; further: on the % scale 0 is the no-effect control and ±100 the full control effect
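Fluorescent qHTS in 1536-well format: enzyme (10 nM) and compound sat 15 min at room temperature before 50 nM substrate (final) was added. Signal taken at 0 and 10 min; no-enzyme buffer wells were negative controls.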
POLH inh – DNA polymerase eta (human) inhibition; Q9Y253; recombinant Pol eta, fluorescent DNA replication assay; Potency, µM (top dose mostly 114 µM), for the others: at the highest dose activity change, negative = inhibition, most hits filed as inhibitors; actives 1.2% (n = 390,000); AID 588591; further: on the % scale 0 is the no-effect control and ±100 the full control effect
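Fluorescent replication assay: 50 nM final substrate added after a 15 min room-temperature compound preincubation with 10 nM enzyme. Signal taken at 0 min and again at 10 min.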
Pol beta inh – inhibitors of human DNA polymerase beta; actives 1.3% (n = 340,000); Potency, µM (series often up to 114 µM), inactives show at the highest dose activity change, negative = inhibition, hits mostly inhibitors; AID 485314; Pol beta primer extension/strand displacement, fluorescence kinetic; P06746; further: on the % scale 0 is the no-effect control and ±100 the full control effect
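Human Pol beta at 10 nM; strand-displacement substrate 50 nM final. Compound exposure 15 min at room temperature before start, reaction 10 min at room temperature.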
Pol iota inh – DNA polymerase iota (human) inhibition; actives 1% (n = 390,000); Potency, µM (series often up to 115 µM), inactives show top-dose activity, negative = inhibition, actives largely listed as inhibitors; AID 588590; Q9UNA4; Pol iota fluorescent replication assay, 10 min
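Pol iota at 10 nM preincubated 15 min with compounds at room temperature; reaction started with fluorescent substrate, 50 nM final. Fluorescence read kinetically at 0 and 10 min; buffer-only wells as negative control.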
WRN inhibitor – blocks human WRN helicase; Q14191; actives 0.46% (n = 360,000); Potency, µM (highest dose often 114 µM), without a hit: top-dose activity change, negative = inhibition, actives largely listed as inhibitors; WRN helicase unwinding, fluorescent forked duplex, kinetic; AID 651768; further: on the % scale 0 is the no-effect control and ±100 the full control effect; nearly all actives have a fitted effect of over 55% in size
Target sequence (Q14191 whole entry, looked up): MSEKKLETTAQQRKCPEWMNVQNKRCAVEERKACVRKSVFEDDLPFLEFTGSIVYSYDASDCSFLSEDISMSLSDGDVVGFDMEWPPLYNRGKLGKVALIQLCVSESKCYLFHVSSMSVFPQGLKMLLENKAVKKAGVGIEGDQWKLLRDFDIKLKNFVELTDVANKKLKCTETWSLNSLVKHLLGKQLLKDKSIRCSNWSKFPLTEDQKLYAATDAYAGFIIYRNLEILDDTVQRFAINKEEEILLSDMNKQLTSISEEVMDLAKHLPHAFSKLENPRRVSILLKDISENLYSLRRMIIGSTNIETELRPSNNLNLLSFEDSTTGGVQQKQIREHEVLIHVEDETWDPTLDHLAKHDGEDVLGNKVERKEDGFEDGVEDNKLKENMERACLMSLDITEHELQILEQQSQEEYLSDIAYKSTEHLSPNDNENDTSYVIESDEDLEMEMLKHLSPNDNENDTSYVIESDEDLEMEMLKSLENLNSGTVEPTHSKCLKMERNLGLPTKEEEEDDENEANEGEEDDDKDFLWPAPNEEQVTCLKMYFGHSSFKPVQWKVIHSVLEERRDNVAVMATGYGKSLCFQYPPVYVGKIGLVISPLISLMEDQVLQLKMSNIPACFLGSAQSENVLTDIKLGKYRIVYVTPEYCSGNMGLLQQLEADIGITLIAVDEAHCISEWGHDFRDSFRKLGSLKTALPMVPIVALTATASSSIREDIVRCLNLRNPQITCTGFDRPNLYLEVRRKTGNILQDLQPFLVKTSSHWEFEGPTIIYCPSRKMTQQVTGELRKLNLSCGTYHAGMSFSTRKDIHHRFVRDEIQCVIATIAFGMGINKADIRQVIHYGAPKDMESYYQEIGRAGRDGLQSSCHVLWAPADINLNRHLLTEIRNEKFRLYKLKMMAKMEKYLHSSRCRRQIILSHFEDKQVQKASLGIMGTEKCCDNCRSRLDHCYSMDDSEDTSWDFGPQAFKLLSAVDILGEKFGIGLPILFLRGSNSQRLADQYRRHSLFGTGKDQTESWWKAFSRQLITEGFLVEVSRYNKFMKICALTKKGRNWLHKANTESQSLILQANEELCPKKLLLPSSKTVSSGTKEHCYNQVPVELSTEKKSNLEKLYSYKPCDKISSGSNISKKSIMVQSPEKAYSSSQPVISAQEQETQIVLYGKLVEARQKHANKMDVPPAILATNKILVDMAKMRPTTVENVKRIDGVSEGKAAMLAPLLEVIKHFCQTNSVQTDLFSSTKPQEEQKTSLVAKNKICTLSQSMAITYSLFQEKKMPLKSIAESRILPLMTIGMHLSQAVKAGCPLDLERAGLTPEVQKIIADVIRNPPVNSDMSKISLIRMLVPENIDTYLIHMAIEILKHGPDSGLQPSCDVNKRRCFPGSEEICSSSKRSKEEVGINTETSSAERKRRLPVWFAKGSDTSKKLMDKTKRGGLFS
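WRN at 20 nM final was preincubated with compound for 15 min at room temperature; reaction started with 100 nM forked duplex oligonucleotide carrying fluorophore and quencher plus 2 mM ATP (final). Unwinding followed kinetically by red fluorescence (ex 525/em 598 nm).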
L3MBTL1 inh – L3MBTL1 (human) inhibition; AlphaScreen L3MBTL1–H3K9me1 peptide binding; actives 0.66% (n = 230,000); Q9Y468; Potency, µM (titrated, usually from 57.1 µM), for inactives: top-dose activity, negative = inhibition, most hits filed as inhibitors; further: on the % scale 0 is the no-effect control and ±100 the full control effect; nearly all actives have a fitted effect of over 60% in size
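Read-out is AlphaScreen signal from streptavidin donor and nickel chelate acceptor beads (10 ug/mL final each) bridging L3MBTL1 (50 nM) and biotinylated K9-monomethylated H3(1-15) peptide (75 nM), after 30 min compound exposure at room temperature.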
* marks the source's active call; other numbers are inactive results; [ ] = dose if it differs, or a comment. The call rests on the fitted dose curve; in most records, active means well fitted curve in the direction sought with a large enough effect; inconclusive means small, poorly fitted or top-dose-only effect, or another doubt; inactive means no such curve, though single readings can be large; an effect the other way counts as inactive or inconclusive. Potency means the concentration at half of the fitted maximal effect.

Results for CCOc1cc(/C=C/C(=O)OCC(=O)N(CC)C2CCS(=O)(=O)C2)cc(Cl)c1OC (stereo not drawn) ?
POLH inh: -3%; WRN inhibitor: 0%

Results for CC1=[N+](C)N(c2ccccc2)C(=O)C1N=Cc1c(Cl)cccc1Cl (stereo not drawn) ?
POLK inh: -2%; POLH inh: -19%; Pol beta inh: 2%; Pol iota inh: 16%; WRN inhibitor: -6%; L3MBTL1 inh: 4%

What do the screens show for `Cc1nn(CC(=O)NCCc2cccs2)c(=O)c2nn(-c3ccccc3)c(C)c12`?
POLK inh: -16%; POLH inh: -25%; Pol beta inh: inconclusive; Pol iota inh: 35µM*; WRN inhibitor: 2%[11.6 µM]

What do the screens show for `O=c1cc(CCl)nc2sc3ccccc3n12`?
POLK inh: inconclusive; POLH inh: 50µM*; Pol beta inh: inconclusive; Pol iota inh: 35µM*; WRN inhibitor: -5%[11.6 µM]; L3MBTL1 inh: inconclusive

What do the screens show for `CC[n+]1c(/C=C2\Sc3ccccc3N2C)ccc2cccc(C)c21`?
POLK inh: -37%; POLH inh: inconclusive; Pol beta inh: 28µM*; Pol iota inh: inconclusive; WRN inhibitor: 50µM*; L3MBTL1 inh: -8%

How did CC1(C)CC(=O)C2=C(C1)c1c(ccc3ccccc13)NC2c1ccc(OCC(=O)O)cc1 (stereo not drawn) do in these assays?
POLK inh: inconclusive; POLH inh: -15%; Pol beta inh: 45µM*; Pol iota inh: -5%; WRN inhibitor: -2%; L3MBTL1 inh: -17%

How did Cn1c(=O)c2[nH]c(N=NNc3ccccc3F)nc2n(C)c1=O do in these assays?
POLK inh: 3%; POLH inh: -17%; Pol beta inh: -3%; Pol iota inh: 25µM*; WRN inhibitor: -30%; L3MBTL1 inh: 5%

What do the screens show for `Cc1c(C(=O)OCC(=O)NCc2ccco2)cccc1[N+](=O)[O-]`?
POLK inh: -30%; POLH inh: 25µM*; Pol iota inh: 56µM*; WRN inhibitor: -34%; L3MBTL1 inh: -26%

What do the screens show for `Cc1ccc(C)c(N2C(=N)S/C(=C\c3ccc(-c4ccccc4C(=O)O)o3)C2=O)c1`?
POLK inh: inconclusive; POLH inh: 22µM*; Pol beta inh: inconclusive; Pol iota inh: 14µM*; WRN inhibitor: inconclusive; L3MBTL1 inh: inconclusive

What do the screens show for `COc1ccccc1-c1sc2cc3c(cc2c1-c1ccc(OCCN2CCCCC2)cc1)OCO3`?
POLK inh: -25%; POLH inh: -9%; Pol iota inh: inconclusive; WRN inhibitor: 0%; L3MBTL1 inh: -17%

How did O=C(OCCOc1ccccc1)c1cccc(S(=O)(=O)N2CCOCC2)c1 do in these assays?
POLK inh: -1%; POLH inh: -18%; Pol iota inh: -19%; WRN inhibitor: 0%; L3MBTL1 inh: 4%

How did COc1cc(C[C@@H](C)[C@@H](C)Cc2ccc(O)c(OC)c2)ccc1O do in these assays?
POLK inh: -11%; POLH inh: -11%; Pol iota inh: 2%; WRN inhibitor: -6%; L3MBTL1 inh: -14%

Results for Cc1cc2c(C)nc(N/N=C/c3ccc([N+](=O)[O-])cc3)nc2o1 ?
POLK inh: -13%; POLH inh: inconclusive; Pol beta inh: -19%; Pol iota inh: 35µM*; WRN inhibitor: -26%[11.6 µM]; L3MBTL1 inh: 7%

Results for COc1ccccc1NC(=O)C(=O)N1CCCC1 ?
POLK inh: 5%; POLH inh: -21%; Pol beta inh: 30%; Pol iota inh: 39%; WRN inhibitor: 0%; L3MBTL1 inh: inconclusive

Results for Cc1ccnc(NS(=O)(=O)c2ccc(N3C(=O)c4c(Cl)c(Cl)c(Cl)c(Cl)c4C3=O)cc2)n1 ?
POLK inh: -12%; POLH inh: 79µM*; Pol beta inh: 1%; Pol iota inh: 92%; WRN inhibitor: -6%[11.6 µM]; L3MBTL1 inh: 8%

How did NC(=O)c1ccc2c(=O)n3c(-c4cc(Cl)c(N)c(Cl)c4)csc3nc2c1 do in these assays?
POLK inh: -2%; POLH inh: inconclusive; Pol beta inh: inconclusive; Pol iota inh: 50µM*; WRN inhibitor: -35%

Results for O=C(/C=C/c1ccc(O)cc1)c1ccc(NC2=C(N3CCCCC3)C(=O)c3ccccc3C2=O)cc1 ?
POLK inh: -11%; POLH inh: inconclusive; Pol beta inh: inconclusive; Pol iota inh: 28µM*; WRN inhibitor: -35%; L3MBTL1 inh: inconclusive

What do the screens show for `CC1(C)O[C@@H]2C[C@H]3[C@H]4C[C@H](F)C5=CC(=O)CC[C@]5(C)[C@@H]4[C@H](O)C[C@]3(C)[C@]2(C(=O)CO)O1`?
POLK inh: -3%[19.4 µM]

What do the screens show for `O=[N+]([O-])C(=C1Nc2ccccc2N1)C(Cl)=C(Cl)Cl`?
POLK inh: -13%; POLH inh: 11%; Pol beta inh: 0%; Pol iota inh: 50µM*; WRN inhibitor: -6%[11.6 µM]; L3MBTL1 inh: -2%

How did COc1cccc(CNS(=O)(=O)c2ccc(S(=O)(=O)N3CCCC3)cc2)c1 do in these assays?
POLK inh: 4%; POLH inh: -4%; Pol beta inh: 20µM*; Pol iota inh: 27%; WRN inhibitor: -5%; L3MBTL1 inh: 0%

What do the screens show for `Cc1ccc(/C=C/C(=O)O)cc1S(=O)(=O)N1CCc2ccccc2C1`?
POLK inh: -4%; POLH inh: -7%; Pol beta inh: 6%; Pol iota inh: 106%; WRN inhibitor: 3%[57.1 µM]; L3MBTL1 inh: -4%

Results for Cc1cc(C)nc(N/N=C/C2=C(N3CCOCC3)C(=C\c3ccc(Cl)cc3)/CC2)n1 ?
POLK inh: -16%; POLH inh: -6%; Pol beta inh: -7%; Pol iota inh: inconclusive; WRN inhibitor: -12%; L3MBTL1 inh: -10%

How did O=C(O)c1cc2c(o1)CCC/C2=N\O do in these assays?
POLK inh: -28%; POLH inh: -10%; Pol beta inh: 89µM*; Pol iota inh: 1%[58.9 µM]; WRN inhibitor: 0%; L3MBTL1 inh: 1%

What do the screens show for `Cn1cccc1/C=C1/SC(=S)N(CC(=O)O)C1=O`?
POLK inh: -13%; POLH inh: 8%; Pol beta inh: inconclusive; Pol iota inh: inconclusive; WRN inhibitor: -5%

What do the screens show for `O=C(O)c1cccc(NC(=S)N/N=C/c2ccccc2OCc2ccc(Br)cc2)c1`?
POLK inh: -38%; POLH inh: inconclusive; Pol beta inh: inconclusive; Pol iota inh: inconclusive; WRN inhibitor: -4%[11.6 µM]; L3MBTL1 inh: -23%

Results for COc1ncc2nc(C)c(=O)n(Cc3cccs3)c2n1 ?
POLK inh: 0%[60.1 µM]
